PubChem BioAssay (EPA / NIEHS)
Calls of active or inactive are those of the source. The calls were made as follows: active = hit-call score of the fitted dose curve at least 0.9, where 1 is the maximum; inactive = score below 0.9.

Assays:
[1] = APR_HepG2_P-H2AX_72hr: Apredica 72-hour HepG2 Assay for H2AX Phosphorylation (AID 2282916); conditions: imaging, actives raise or lower the signal;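 also: phospho-histone H2A.x immunostain intensity per cell marking DNA damage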
Outline: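 Readout: phospho-H2A.x immunofluorescence (FITC secondary) plus Hoechst nuclear stain, high-content imaging at 20x, six fields/well. HepG2, 72 hr compound exposure, 0.39–200 uM, final DMSO 0.5% v/v. Gain or loss fitted relative to DMSO baseline.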

[2] = APR_HepG2_MitoMembPot_72hr: Apredica 72-hour HepG2 Assay for Mitochondrial Membrane Potential (AID 2282917); conditions: imaging, actives raise or lower the signal
Outline: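 HepG2 cells dosed 72 hr with compound at 0.39–200 uM in duplicate, 0.5% v/v DMSO final. Mitochondria stained with 250 nM MitoTracker Red CMXRos for 30 min before formaldehyde fixation, imaged by high-content fluorescence; bidirectional fit versus DMSO.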

[3] = APR_HepG2_MitoticArrest_72hr: Apredica 72-hour HepG2 Assay for Mitotic Arrest (AID 2282918); conditions: high-content imaging, actives raise or lower the signal
Outline: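 HepG2 cells treated 72 h at 0.39–200 uM, 0.5% DMSO final; formaldehyde-fixed, stained with Hoechst 33342 and phospho-histone H3 antibody, imaged by high-content fluorescence; bidirectional fit versus DMSO.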

[4] = APR_HepG2_MicrotubuleCSK_72hr: Apredica 72-hour HepG2 Assay for Microtubule CSK Stabilty (AID 2282919); conditions: HepG2 microtubule cytoskeleton, high-content imaging, actives raise or lower the signal
Outline: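 HepG2, 72 hr cmpd exposure, 0.39–200 uM (10 pts, duplicate), 0.5% DMSO. 3.7% formaldehyde fix, 0.5% Triton perm, anti-alpha-tubulin/Cy5 plus Hoechst. HCS fluorescence intensity; bidirectional fit vs DMSO baseline; taxol as positive control.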

[5] = APR_HepG2_P-H2AX_24hr: Apredica 24-hour HepG2 Assay for H2AX Phosphorylation (AID 2282920); conditions: high-content imaging, actives raise or lower the signal
Outline: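 HepG2 cells dosed 24 h at 0.39–200 uM (10 points, duplicate, 0.5% DMSO final). Formaldehyde-fixed and permeabilized, then immunostained for phospho-H2A.x with Hoechst. Fluorescence quantified by high-content imaging, fitted bidirectionally versus DMSO.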

[6] = APR_HepG2_StressKinase_72hr: Apredica 72-hour HepG2 Assay for Stress Kinase (AID 2282921); conditions: HepG2 stress kinase (phospho-c-Jun) imaging, actives raise or lower the signal
Outline: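 Phospho-c-Jun immunofluorescence measured by high-content imaging at 20x, six fields per well; bidirectional curve fitting against DMSO as baseline. Dosing: 0.39–200 uM, 72 h, 0.5% DMSO final.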

[7] = APR_HepG2_StressKinase_24hr: Apredica 24-hour HepG2 Assay for Stress Kinase (AID 2282922); conditions: HepG2 stress kinase (phospho-c-Jun) imaging, actives raise or lower the signal
Outline: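 Read-out: phospho-c-Jun immunofluorescence (Cy3 secondary) quantified by high-content imaging at 20x, nuclei defined by Hoechst 33342. Human HepG2 liver cells dosed 24 hr, 0.39–200 uM, DMSO 0.5% v/v; gain or loss of signal fitted relative to DMSO.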

[8] = APR_HepG2_p53Act_72hr: Apredica 72-hour HepG2 Assay for p53 Activation (AID 2282923); conditions: high-content imaging, actives raise or lower the signal;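 also: average cellular p53 protein immunofluorescence intensity in HepG2 cells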
Outline: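 Readout: p53 immunofluorescence quantified by automated high-content imaging at 20x, six fields per well, nuclei located via Hoechst. Dosing ran 72 hr over ten concentrations from 0.39 to 200 uM; bidirectional curve fitting against DMSO baseline.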

[9] = APR_HepG2_MitoMass_72hr: Apredica 72-hour HepG2 Assay for Mitochondrial Mass (AID 2282924); conditions: high-content imaging, actives raise or lower the signal;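 also: MitoTracker Red CMXRos stain intensity per cell imaged as mitochondrial mass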
Outline: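 Read-out: MitoTracker Red fluorescence intensity from automated imaging (20x, six fields per well) in human HepG2 liver cells. Dosing ran 72 hr, 0.39–200 uM, 0.5% DMSO; bidirectional curve fitting versus DMSO baseline.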

[10] = APR_HepG2_NuclearSize_72hr: Apredica 72-hour HepG2 Assay for Nuclear Size (AID 2282925); conditions: high-content imaging, actives raise or lower the signal
Outline: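 Read-out: nuclear diameter from Hoechst 33342 images (ArrayScan, 20x, six fields/well), via cell-cycle image analysis. HepG2 were dosed 0.39–200 uM for 72 hr in 0.5% DMSO. Bidirectional fit relative to DMSO.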

Measured: AC50

CC1=C(C)S(=O)(=O)CCS1(=O)=O
active: [1] 82.3 µM | [3] 33.1 µM | [8] 73.8 µM | [9] 35.9 µM
inactive: all other assays above

O=C1OC(c2ccc(O)cc2)(c2ccc(O)cc2)c2ccccc21
active: [1] 31 µM | [3] 50.9 µM | [5] 73.3 µM | [6] 40 µM | [8] 29.2 µM | [9] 102 µM
inactive: [2] | [7]

C#CC(O)C(CC)CCCC (stereo unspecified)
not listed: [6] | [8]
inactive: all other assays above

CC(C)c1cccc(C(C)C)c1
not listed: [6] | [8]
inactive: all other assays above

NCCOCCOCCN
inactive: [2]
active: [1] 6.09 µM | [3] 15.8 µM | [4] 96.6 µM | [5] 76.5 µM | [7] 100 µM | [8] 7.09 µM | [9] 84.5 µM

O=[Si]=O
not listed: [4] | [10]
inactive: all other assays above

NC=O
not listed: [6] | [8] | [10]
inactive: all other assays above

COC(=O)[C@H]1[C@H]2C[C@@H]3c4[nH]c5cc(OC)ccc5c4CCN3C[C@H]2C[C@@H](OC(=O)c2cc(OC)c(OC)c(OC)c2)[C@@H]1OC
active: [1] 23.9 µM | [2] 48 µM | [3] 16.3 µM | [4] 39.4 µM | [5] 30.1 µM | [7] 55.1 µM | [8] 24.6 µM | [9] 28.8 µM

CCCCC(CC)COC(=O)CCCCCCCC(=O)OCC(CC)CCCC (stereo unspecified)
not listed: [10]
inactive: all other assays above

Nc1nc(Cl)nc2c1ncn2[C@H]1C[C@H](O)[C@@H](CO)O1
active: [1] 0.0288 µM | [3] 0.089 µM | [5] 0.551 µM | [8] 0.038 µM
not listed: [6]
inactive: all other assays above

CCCCCCCC(=O)OC
not listed: [4] | [10]
inactive: all other assays above

CCOCCOCCO
inactive: all assays above

Cc1cn([C@H]2C=C[C@@H](CO)O2)c(=O)[nH]c1=O
not listed: [8]
inactive: all other assays above

O=C(Oc1ccccc1)c1cccc(C(=O)Oc2ccccc2)c1
not listed: [8]
inactive: all other assays above

Cc1ccc(-c2cc(C(F)(F)F)nn2-c2ccc(S(N)(=O)=O)cc2)cc1
active: [1] 100 µM | [5] 106 µM
inactive: [2] | [3] | [4] | [7] | [9]

CC(C)COC(=O)CCCCC(=O)OCC(C)C
not listed: [6] | [8]
inactive: all other assays above

Cc1ccc(C(C)(C)C)c(O)c1
active: [1] 105 µM | [2] 111 µM | [3] 100 µM | [5] 110 µM
inactive: all other assays above

Oc1ccc(O)cc1
active: [8] 91.9 µM | [9] 46.3 µM | [10] 67.8 µM
inactive: all other assays above

C/C=C/c1ccc(OC)cc1
not listed: [6] | [8] | [10]
inactive: all other assays above

CC1(C)C(=O)NC(=O)N1CO
active: [9] 100 µM
inactive: all other assays above
